Drawing on ChEMBL document CHEMBL4513149, “CO-ADD screening of MMV (CH) - MMV compounds” (2021), this text covers Inhibition for 19 compounds.

Potency and affinity values are given separately.

One assay concerns Klebsiella pneumoniae. The settings on record: Concentration 20 uM; ASSAY_TEST Inhibition of Bacterial Growth; detection method Absorption (OD600); MEDIA CAMHB; plate type 384well; NBS; CORNING #3640; time 18 hr.
The next assay concerns Candida albicans. To be noted: 20 µM.
The subject of a further assay is Cryptococcus neoformans. The settings on record: Concentration 20 uM; ASSAY_TEST Inhibition of Fungal Growth; detection method Resazurin; Absorption (OD600-OD570); plate type 384well; NBS; CORNING #3640. A general note: The colour change of resazurin is a common sign of viable cells or microbes.

For orientation: Inhibition means the relative decrease from the control value, in per cent. Turning to `Cc1nnc(NCc2cccc(Cl)c2)c2ccccc12`, the values for the Inhibition in the assay with Klebsiella pneumoniae, in the assay on Candida albicans and in the assay with Cryptococcus neoformans were 13.85%, 3.34% and -11.95%, respectively.

Regarding `N#Cc1ccc(-c2cnc(N)c(-c3ccc(C(N)=O)cc3)n2)cc1`, the Inhibition with Klebsiella pneumoniae was 16.03%; with Candida albicans, 4.25%; in the assay with Cryptococcus neoformans, -3.91%.

As for `COc1ccc(C2CC(c3cccs3)=NN2C(=O)c2ccco2)cc1OC` (configuration not stated), the Inhibition was 20.7% with Klebsiella pneumoniae, 5.76% in the assay with Candida albicans and -8.05% with Cryptococcus neoformans.

As for `COc1cccc2c(C)nc(N=C(N)N)nc12.O=C(O)C(F)(F)F.O=C(O)C(F)(F)F`, the Inhibition in the assay on Klebsiella pneumoniae was 9.38%; with Candida albicans, 2.56%; in the assay with Cryptococcus neoformans, -13.06%.

For the compound `Nc1ncnc2c1c(-c1cnc3ccccc3c1)nn2CC1CCNCC1`, the Inhibition in the assay on Klebsiella pneumoniae is 4.12%; in the assay on Candida albicans it was 2.53%; in the assay with Cryptococcus neoformans, -1.76%.

With `COC(=O)c1c(NC(=O)c2c(F)c(F)c(F)c(F)c2F)sc2c1CCCCC2`, the results for the Inhibition in the assay with Klebsiella pneumoniae, in the assay with Candida albicans and in the assay with Cryptococcus neoformans were 11.31%, 6.8% and -13.49%, respectively.

Consider `Cc1ccc2nc(Cl)c(CNCc3cccs3)cc2c1`, for which the Inhibition in the assay with Klebsiella pneumoniae is 1.61%; in the assay with Candida albicans, 2.37%; in the assay with Cryptococcus neoformans, -15.9%.

In the case of `CC(C)(C)n1nc(Cc2ccc(F)c(Cl)c2)c2c(N)ncnc21`, the figures for the Inhibition in the assay on Klebsiella pneumoniae, in the assay with Candida albicans and in the assay with Cryptococcus neoformans were 9.52%, 4.75% and -6.05%, respectively.

With `O=C(NCCN1CCCC1)c1cc(NCCCCN2CCC(F)(F)CC2)nc2ccc(Cl)cc12`, the Inhibition came out at 15.7% in the assay on Klebsiella pneumoniae, 2.73% with Candida albicans and 24.05% in the assay on Cryptococcus neoformans.

As to `Cc1ccc(Oc2ccc(NC(=O)CNc3ccccc3N3CCCC3=O)cc2)cc1`, the Inhibition is 9.79% with Klebsiella pneumoniae, 2.74% with Candida albicans and -10.82% in the assay with Cryptococcus neoformans.

Regarding `COc1ccc(OC(C)C(=O)Nc2ccc(Cl)cc2C)cc1` (configuration not stated), the results for the Inhibition with Klebsiella pneumoniae, in the assay on Candida albicans and in the assay on Cryptococcus neoformans were 4.92%, 7.33% and 5.96%, respectively.

With `CN1CCC(NCc2cccc(-c3ccc(S(=O)(=O)NCc4ccccc4)cc3)c2)CC1`, the Inhibition was 9.08% in the assay with Klebsiella pneumoniae, 3.63% in the assay with Candida albicans and -7.83% in the assay on Cryptococcus neoformans.

Consider `N#Cc1nc(-c2ccccc2F)oc1NCCc1ccccc1`, for which the Inhibition in the assay on Klebsiella pneumoniae is 12.11%; with Candida albicans, 6.96%; in the assay on Cryptococcus neoformans it was -3.78%.

As for `C[C@H](C(N)=O)N1CCCC[C@@H]1c1ccc(OCc2cccc(F)c2)cc1`, the Inhibition in the assay with Klebsiella pneumoniae is 9.46%; in the assay with Candida albicans, 2.97%; in the assay on Cryptococcus neoformans it was -6.98%.

Turning to `COc1ccc(C2=NN(C3CCCCCC3)C(=O)C2(C)C)cc1OCCCCOc1ccc(-c2nn[nH]n2)cc1`, the values for the Inhibition in the assay with Klebsiella pneumoniae, with Candida albicans and with Cryptococcus neoformans were 0.76%, 5.32% and -17.73%, respectively.

For `Nc1nc(N)c2c3c(sc2n1)CN(Cc1ccccc1)CC3`, the Inhibition in the assay with Klebsiella pneumoniae is 10.27%; with Candida albicans it was 2.79%; in the assay on Cryptococcus neoformans it was -1.76%.

As for `CCCCc1ccc(C(=O)Nc2nccc3ccccc23)nc1`, the figures for the Inhibition with Klebsiella pneumoniae, in the assay on Candida albicans and in the assay on Cryptococcus neoformans were 7.3%, 6.07% and -8.5%, respectively.

As for `CC(C)/N=c1\cc2n(-c3ccc(Cl)cc3)c3ccccc3nc-2cc1Nc1ccc(Cl)cc1` [CLOFAZIMINE], the Inhibition with Klebsiella pneumoniae was 13.39%; in the assay on Candida albicans, 5.63%; with Cryptococcus neoformans, -11.17%.

Consider `CCCc1ccc(S(=O)(=O)Nc2ccc(CN3CCN(CC4CC4)CC3)cc2)cc1`, for which the values for the Inhibition in the assay on Klebsiella pneumoniae, in the assay on Candida albicans and in the assay on Cryptococcus neoformans were 16.66%, 4.6% and -0.39%, respectively.
